Source: PubChem BioAssay (NCATS)
Records with an inconclusive call do not appear. Where a call stands in place of a potency, no number is given. The source made the active and inactive calls. Calls follow the shape of the dose curve; as a rule, active = well fitted inhibition curve with a large enough effect; inconclusive = small, poorly fitted or top-dose-only effect; inactive = flat fitted curve, though single readings scatter.

Experiment: qHTS to identify inhibitors of the type 1 interferon - major histocompatibility complex class I in skeletal muscle: primary screen against the NCATS LOPAC collection (AID 1347405);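 also: lytic HiBiT luminescence reporting HLA-B protein level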
Settings: iHSKM muscle cells, IFN-b-induced MHC-I HiBiT luminescence, 24 h; series mostly up to 45.9 µM
Excerpt: Assay Submitter (PI): Travis B. Kinder Ph.D. & James Inglese Ph.D.
Assay Development and Screening Technology Laboratory (ADST)
National Center for Advancing Translational Sciences (NCATS), Rockville, MD
National Institute of Health (NIH), Bethesda, Maryland
Idiopathic inflammatory myopathies, collectively referred to as myositis, are a group of rare autoimmune diseases characterized by skeletal muscle inflammation, weakness, and usually accompanied by systemic pathologies of the skin, lungs, or vasculature. Current immunosuppressive therapies and glucocorticoids are often not curative and are accompanied by harsh side effects, especially in children with juvenile myositis. We initiated a drug repurposing and development program to identify more targeted, less toxic therapeutics to treat myositis. Although its cause is not known, muscle from a subset of patients have an abundance of the inflammatory type 1 interferon (IFN) and a down-stream product major histocompatibility complex class I (MHC class I), which are both thought to contribute to damage and weakness. We conducted quantitative high throughput screening on 6,576 compounds (4,679 unique) through a series of cell-based assays to identify those that inhibit the IFN-stimulated expression of MHC class I in muscle precursor cells (myoblasts). The compound identification and evaluation strategy utilized a primary screen with reporter-tagged MHC class I in genome-engineered myoblasts, ATP content counter screen for viability, HLA-ABC immunofluorescence secondary screen, and HLA-B RT-qPCR tertiary screen.
The primary screen utilized CRISPR/Cas9 genome-engineering of immortalized human myoblasts, C25cl48, where a pro-luminescent reporter HiBit was fused to the C-terminus of endogenous MHC class I allele HLA-B*08:01 (HLA-B HiBit myoblasts). HiBit is an 11 amino acid fragment of NanoLuc luminescent reporter (Promega Corporation), and when complexed to the larger LgBit fragment, the reconstituted enzyme produces light in the presence of furimazine substrate (Schwinn et al., 2018). Briefly, HLA-B HiBit myoblasts were plated into 1536-well plates, treated with 4.0 ng/ml human IFN-beta and 1,280 compounds from the Library of Pharmacologically Active Compounds 1280 library (LOPAC1280, Sigma Aldrich) in a 7-point, 1:4.3 titration with a high final concentration of 46 uM. After 24 hrs of treatment, cells were assayed by Nano-Glo HiBiT Lytic Detection System (Promega) and luminescence measured by a ViewLux 1430 Ultra HTS (Perkin Elmer).
Schwinn MK, Machleidt T, Zimmerman K, Eggers CT, Dixon AS, Hurst R, Hall MP, Encell LP, Binkowski BF, Wood K V. 2018. CRISPR-Mediated Tagging of Endogenous Proteins with a Luminescent Peptide. ACS Chem Biol 13:467-474. doi:10.1021/acschembio.7b00549
PROTOCOL TABLE (as described by Inglese et al., 2007)
SEQUENCE No. (e.g., 1, 2, 3, etc.); […] (e.g., Cells, Incubation, Reagent, etc.); VALUE; DESCRIPTION
1a; Cells; 5 uL; Use a Multidrop Combi (Thermo Scientific) to seed 350 cells/well into nine Greiner 1536 well white/solid bottom, high base, TC plates in 5 ul/well of iHSKM growth medium (GM) without dexamethasone into columns 1+2. Add metal lids with gas-exchange holes
1b; Cells; 5 uL; Use a Multidrop Combi (Thermo Scientific) to seed 350 cells/well into nine Greiner 1536 well white/solid bottom, high base, TC plates in 5 ul/well of iHSKM GM without dexamethasone + 4 ng/ml IFN-b into columns 3 - 48. Add metal lids with gas-exchange holes
2; Incubate; 1 hr; Incubate at 37 C, 5% CO2, 95% RH
3; Compounds; 23 nl; Use Pin Tool (Wako) to transfer DMSO control, ruxolitinib IFN-b inhibitor control [High Concentration = 80 uM final, 16-pt, 1:2 in duplicate], and library compounds in DMSO
4; Incubate; 24 hrs; Incubate at 37 C, 5% CO2, 95% RH
5; Dispense; 2.5 ul; Use BioRAPTR FRD (Beckman Coulter) to add HiBit lytic reagent
6; Incubate; 10 min; Incubate in the dark at ambient temperature for lysis
[…]
Potency is read from the fitted curve at half-maximal effect.

Compound | Potency
CO/N=C(\C(=O)N[C@@H]1C(=O)N2C(C(=O)O)=C(CSc3nc(=O)c(O)nn3C)CSC12)c1csc(N)n1 (stereo not given in full) | inactive
CC(N)(Cc1ccc(O)cc1)C(=O)O (stereo not given) | inactive
COc1cc(/C=C(\C#N)C(=O)c2ccc(O)c(O)c2)cc(I)c1O | inactive
CC(/C=C/c1cccc(Oc2ccc(F)cc2)c1)N(O)C(N)=O (stereo not given) | inactive
N#C/C(=C\c1ccc(O)c(O)c1)C(=O)NCCCNC(=O)/C(C#N)=C/c1ccc(O)c(O)c1 | inactive
O=C(O)c1cc(=O)cc(C(=O)O)[nH]1 | inactive
C=C1C(=O)O[C@@H]2[C@H]3O[C@]3(C)CCC=C(C)CC[C@@H]12 | 14.1 µM (active)
CN(C)CCCc1cc(C(=O)Nc2ccc(-c3ccncc3)cc2)ccc1O | inactive
COc1ccc(CCN(C)CCc2ccc(OC)c(OC)c2)cc1OC | inactive
Nc1ncnc2c1ncn2C1CCCC1 | inactive
NCCCCN | inactive
N[C@@H](CS(=O)O)C(=O)O | inactive
CCCn1c(=O)c2[nH]c(C3CCCC3)nc2n(CCC)c1=O | inactive
O=C1C2C=CC=CC2=NC(=S)N1CCN1CCC(=C(c2ccc(F)cc2)c2ccc(F)cc2)CC1 (stereo not given) | inactive
NC(N)=NC(N)=Nc1cccc(Cl)c1 | inactive
CC(=O)NCCc1c[nH]c2ccc(O)cc12 | inactive
COc1ccc(C(=O)NCc2cccnc2)cc1C(=O)NCc1cccnc1 | inactive
COc1cc(C(O)CO)ccc1O (stereo not given) | inactive
NC(N)=NC(N)=Nc1ccccc1 | inactive
Oc1cc2c(cc1O)C(c1ccccc1)CNCC2 (stereo not given) | inactive

Compound | Potency
CN1CC(O)C(O)C(O)C1CO (stereo not given) | inactive
CC[C@H](NC(=O)c1c(C)c(-c2ccccc2)nc2ccccc12)c1ccccc1 | inactive
CC(C)(C)c1ccc(/C=C/C(=O)Nc2ccc3c(c2)OCCO3)cc1 | inactive
C=CC[C@H](N)C(=O)O | inactive
OCC1NCC(O)C(O)C1O (stereo not given) | inactive
O=c1[nH]c2cc(Cl)ccc2c(O)c1-c1ccc(Oc2ccccc2)cc1 | 8.91 µM (active)
CCCn1c(=O)c2[nH]c(-c3ccc(S(=O)(=O)O)cc3)nc2n(CCC)c1=O | inactive
O=C(O)Cc1ccc(O)c(O)c1 | inactive
CCCCCCC/C=C\CCCCCCCCC(=O)O | inactive
COc1cc(N)c(Cl)cc1C(=O)OCCN1CCCCC1 | inactive
NCCCCN=C(N)N | inactive
NCCCNCCCCNCCCN | inactive
COc1cccc(OC)c1OCCNCC1CSc2ccccc2O1 (stereo not given) | inactive
N#CC(C#N)=C(N)/C(C#N)=C/c1ccc(O)cc1 | inactive
NC1(C(=O)O)CCc2cc(C(=O)O)ccc21 (stereo not given) | inactive
COC(=O)C(C)(N)Cc1ccc(O)cc1 (stereo not given) | inactive
CC1C(=O)N(C)C(=O)c2nc[nH]c21 (stereo not given) | inactive
Cc1nc2n(c(=O)c1CCN1CCC(c3noc4cc(F)ccc34)CC1)CCCC2O (stereo not given) | inactive
CC(C)C[C@H](NC(=O)[C@H](O)[C@H](N)Cc1ccccc1)C(=O)O | inactive
CN(C)CCC(c1ccc(Br)cc1)c1ccccn1 (stereo not given) | inactive
